Laboratory results as given in PubChem BioAssay AID2530 (National Center for Advancing Translational Sciences (NCATS), 2010).
Results filed as inconclusive are left out. Unmarked numbers belong to inactive results. Activity calls are given as the source filed them. Calls follow the shape of the dose curve; as a rule, active = well fitted inhibition curve with a large enough effect; inconclusive = small, poorly fitted or top-dose-only effect; inactive = flat fitted curve, though single readings scatter.

The molecules below were run against Luciferin 4-monooxygenase (Photuris pensylvanica) (UniProt Q27757) (assay: Secondary Assay for Luciferase (Kinase-Glo TM) Inhibition Counterscreen). Settings: Kinase-Glo luciferase enzyme, luminescence; series mostly up to 58.1 µM; activity, negative = inhibition: at the top concentration.
Procedure, shortened: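 Inhibition was fitted with the Hill equation after normalizing luminescence to DMSO (basal) and 40 uM SIB 1757 (full inhibition). Kinase-Glo luciferase ran for 8 min at room temperature in imidazole buffer pH 7.2 with KCl, MgCl2 and 10 uM ATP.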
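For activity, negative = inhibition in this document: 0% = DMSO only and -100% = 40 µM SIB 1757 full inhibition.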
Potency is read from the fitted curve at half-maximal effect.

| Structure (SMILES) | activity, negative = inhibition | Potency |
| --- | --- | --- |
| CN=c1scc(-c2ccco2)n1/N=C/c1ccc(O)c(O)c1 | -14.5% |  |
| Cc1cc(N2C(=O)c3ccccc3C2=O)n[nH]1 | 1.57% |  |
| COc1cccc(OC2=NS(=O)(=O)c3ccccc32)c1 | 2% |  |
| COc1cc(F)c(S(=O)(=O)N2CCCN(S(=O)(=O)c3cccc(N)c3)CC2)c(F)c1 | -0.216% |  |
| O=C1CCc2cc(S(=O)(=O)Nc3cccc(C(F)(F)F)c3)ccc2N1 | -1.7% |  |
| O=S1(=O)N=C(Oc2cccc(Cl)c2)c2ccccc21 | -1.41% |  |
| Cc1ccccc1NS(=O)(=O)c1ccc2c(c1)CCC(=O)N2 | 0.467% |  |
| Cc1ccc(N2C(=O)c3ccccc3C2O)nc1 (stereo not drawn) |  | 6.51 µM (active) |
| Cc1ccc(NS(=O)(=O)c2ccc3c(ccn3C)c2)cc1C | 1.35% |  |
| Cc1ccc(C(=O)N2c3ccccc3CC2C)o1 (stereo not drawn) |  | 18.3 µM (active) |
| O=C1c2ccccc2C(=O)N1C1CCCCC1 | 0.793% |  |
| O=C1c2ccccc2C(=O)N1c1cccnc1 | -2.37% |  |
| Cc1ccc(NS(=O)(=O)c2ccc3c(c2)CCC(=O)N3)cc1C | -1.08% |  |
| c1ccc2nc(-c3nc4ccccc4[nH]3)ccc2c1 |  | 5.8 µM (active) |
| O=C1C(Cl)=C(NC(=O)c2ccccc2)C(=O)C(Cl)=C1NC(=O)c1ccccc1 | -11.6% |  |
| Cc1ccc(NS(=O)(=O)c2cc3c(cc2F)NC(=O)CC3)cc1C | 2.32% |  |
| O=C1c2ccccc2C(=O)N1c1cccc2ncccc12 | -0.367% |  |
| Cc1ccc(NS(=O)(=O)c2ccc(N3CCCC3=O)cc2)cc1C | -2.22% |  |
| O=C1c2ccccc2C(=O)N1c1cc(=O)c2ccccc2[nH]1 | 1.52% |  |

| Structure (SMILES) | activity, negative = inhibition | Potency |
| --- | --- | --- |
| O=c1c2ccccc2cnn1-c1nc2ccccc2[nH]1 |  | 2.59 µM (active) |
| Cc1ccc(NS(=O)(=O)c2ccc3c(c2)NC(=O)CO3)cc1C | 3.32% |  |
| Cc1ccc(NC(=O)c2ccc3c(c2)CCC(=O)N3)cc1C | -1.54% |  |
| O=S1(=O)N=C(Oc2ccccc2)c2ccccc21 | -3.28% [at 82.8 µM] |  |
| COc1ccc(C(=O)C[n+]2ccc(N)c(C)c2C)cc1 | -1.09% |  |
| COc1ccc(C(=O)N=c2nc3ccccn3s2)cc1 |  | 5.8 µM (active) |
| Cc1cc(C)c2c(=O)n(CC(=O)Nc3cccc(Cl)c3C)sc2n1 | -15.8% |  |
| O=C(COC(=O)CCC(=O)c1ccc(F)cc1)Nc1ccc(F)cc1F | -4.06% |  |
| CCNc1cccc(S(=O)(=O)N2CCN(S(=O)(=O)c3ccc4c(c3)OCCO4)CC2)c1 | 0.695% |  |
| O=C1c2ccccc2C(=O)N1c1ccc2ncccc2c1 | 1.15% |  |
| C[C@]12CC[C@@H]3c4cc(O)c(O)cc4CC[C@H]3[C@@H]1CC[C@@H]2O | -6.33% |  |
| Cc1ccc(OC2=NS(=O)(=O)c3ccccc32)cc1 | -1.98% |  |
| O=C(/C=C/c1ccc2c(c1)OCO2)c1ccccn1 |  | 5.8 µM (active) |
| COc1ccccc1OC1=NS(=O)(=O)c2ccccc21 | -0.0267% |  |
| Cc1ccc(NS(=O)(=O)c2ccc3c(c2)CCC(C)(C)O3)cc1C | -2.01% |  |
| Cc1ccc(NS(=O)(=O)c2ccc(Cl)cc2)cc1C | -0.974% |  |
| Oc1ccc(O)c2c1C1c3ccccc3C2c2ccccc21 | 1.66% |  |
| Cc1nc(-c2ccc(S(=O)(=O)Nc3ccc(C)c(C)c3)s2)cs1 | 1.99% |  |
| c1c2c(cc3sc(N4CCCCC4)nc13)OCO2 |  | 10.3 µM (active) |
